Experiment [1] is described as follows: cAMP Responsive Elements (CRE) small molecule antagonists, cell-based qHTS assay: qHTS cell viability counter screen (AID 2060913). Note: nearly all actives have a fitted effect of over 40% in size. Put shortly:
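Cytotoxicity read in the same wells as the CRE-bla HEK293T antagonist assay: after 3 h compound with 0.25 uM NKH477 final and 2 h beta-lactamase substrate, CellTiter-Glo luminescence measured.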
A general note: qHTS replaces the single test concentration by a dilution series.

Experiment [2] is described as follows: cAMP Responsive Elements (CRE) small molecule agonists, cell-based qHTS assay: qHTS cell viability counter screen (AID 2060914). Note: nearly all actives have a fitted effect of over 50% in size. Put shortly: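 CRE-bla HEK293T cells in 10% dialyzed FBS medium were exposed to compounds for 3 h at 37C after 18 h plating. CellTiter-Glo was then added in the same wells, and luminescence was read after 30 min at room temperature.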

Data on 59 compounds can be found in PubChem BioAssay (Tox21).

“And” between values parts separate entries of the source, which are not always exact repeats. Equal entries are not always repeated. Inconclusive results are not listed. The source made the active and inactive calls. Calls come from the whole dose curve; as a rule, active = well fitted cell-killing curve with a large enough effect in the repeat runs; inconclusive = weak or mixed curves, or effect the other way; inactive = flat fitted curve, though single readings scatter.
% is set by controls: 0 for no effect and ±100 for the full control effect; potency is the fitted concentration of half-maximal effect.

Take `ClC(Cl)=C(Cl)C(Cl)=C(Cl)Cl`: the Potency result in experiment [1] and in experiment [2] was “inactive” throughout.
Turning to `C1CN2CCC1CC2`, the Potency result in experiment [1] and in experiment [2] was “inactive” in each case.
`CCCCCCCCBr`: the Potency entry in experiment [1] and in experiment [2] was “inactive” in each case.
For the compound `N#CC(C#N)=C(C#N)C#N`, the Potency result in experiment [1] and in experiment [2] was “inactive” each time.
On to `CC[N+](CC)(CC)CC`, for which the Potency entry in experiment [1] and in experiment [2] was “inactive” each time.
Regarding `ClCC1CO1` (stereo not drawn), the Potency entry in experiment [1] and in experiment [2] was “inactive” each time.
On to `Cc1cc(-c2cc(C)c(N)c(C)c2)cc(C)c1N`, for which the Potency entry in experiment [1] and in experiment [2] was “inactive” each time.
With `CCNc1nc(NC(C)C(C)C)nc(SC)n1` (stereo not drawn), the Potency result in experiment [1] and in experiment [2] was “inactive” each time.
On to `Cc1ccc(C(=O)Cl)cc1`, for which the Potency entry in experiment [1] and in experiment [2] was “inactive” in each case.
For the compound `Cc1ccc2cc(C)ccc2c1`, the Potency entry in experiment [1] and in experiment [2] was “inactive” throughout.
Take `O=S(=O)(c1ccc(O)cc1)c1ccc(O)cc1`: the Potency entry in experiment [1] and in experiment [2] was “inactive” in each case.
For `O=[N+]([O-])/N=C1\NCCN1Cc1ccc(Cl)nc1`, the Potency entry in experiment [1] and in experiment [2] was “inactive” each time.
In the case of `c1ccc(P(c2ccccc2)c2ccccc2)cc1`, the Potency result in experiment [1] and in experiment [2] was “inactive” each time.
On to `CC(COc1ccc(Oc2ccccc2)cc1)Oc1ccccn1` (stereo not drawn), for which the Potency result in experiment [1] and in experiment [2] was “inactive” each time.
With `CCCOc1nn(C(=O)NS(=O)(=O)c2ccccc2C(=O)OC)c(=O)n1C`, the Potency entry in experiment [1] and in experiment [2] was “inactive” each time.
In the case of `CCC1COC(Cn2cncn2)(c2ccc(Cl)cc2Cl)O1` (stereo not drawn), the Potency result in experiment [1] and in experiment [2] was “inactive” throughout.
Turning to `CON(C)C(=O)Nc1ccc(Br)c(Cl)c1`, the Potency entry in experiment [1] and in experiment [2] was “inactive” throughout.
As to `CN1CCc2cc3c(cc2C1O)OCO3` (stereo not drawn), the Potency result in experiment [1] and in experiment [2] was “inactive” in each case.
In the case of `CN(C)C(=O)Nc1cccc(OC(=O)NC(C)(C)C)c1`, the Potency entry in experiment [1] and in experiment [2] was “inactive” each time.
In the case of `Oc1ccc(Cl)cc1`, the Potency entry in experiment [1] and in experiment [2] was “inactive” in each case.
Turning to `BrCCBr`, the Potency result in experiment [1] and in experiment [2] was “inactive” throughout.
`CCCn1cc[n+](C)c1`: the Potency result in experiment [1] and in experiment [2] was “inactive” throughout.
For the compound `CCC(=O)O[C@@H]1C=C2CCC3C(CCC4(C)C3CC[C@@H]4OC(=O)CC)C2CC1` (stereo partly drawn), the Potency entry in experiment [1] and in experiment [2] was “inactive” in each case.
On to `NNCc1ccccc1`, for which the Potency result in experiment [1] and in experiment [2] was “inactive” throughout.
For the compound `BrCC1CO1` (stereo not drawn), the Potency result in experiment [1] and in experiment [2] was “inactive” in each case.
Turning to `CC[N+]1(CC)CCC(OC(=O)C(O)(c2ccccc2)c2ccccc2)C1` (stereo not drawn), the Potency result in experiment [1] and in experiment [2] was “inactive” throughout.
For the compound `C[N+]1(CCF)[C@@H]2CC[C@H]1CC(OC(=O)C(O)(c1ccccc1)c1ccccc1)C2` (stereo partly drawn), the Potency result in experiment [1] and in experiment [2] was “inactive” in each case.
Consider `O=C=NC1CCCCC1`, for which the Potency result in experiment [1] and in experiment [2] was “inactive” each time.
As for `O=[N+]([O-])CCO`, the Potency result in experiment [1] and in experiment [2] was “inactive” in each case.
Regarding `Cc1c([N+](=O)[O-])c(C)c([N+](=O)[O-])c(C(C)(C)C)c1[N+](=O)[O-]`, the Potency entry in experiment [1] and in experiment [2] was “inactive” throughout.
Turning to `CN(C)c1ccc(N(C)C)cc1`, the Potency entry in experiment [1] and in experiment [2] was “inactive” each time.
On to `CC(Br)C(=O)O` (stereo not drawn), for which the Potency result in experiment [1] and in experiment [2] was “inactive” throughout.
For the compound `Clc1cccc(N2CCNCC2)c1`, the Potency result in experiment [1] and in experiment [2] was “inactive” in each case.
As for `CC(c1ccc(O)cc1)(c1ccc(O)cc1)c1ccc(O)cc1`, the Potency entry in experiment [1] and in experiment [2] was “inactive” in each case.
For `Oc1ccc(C(=C(Cl)Cl)c2ccc(O)cc2)cc1`, the Potency result in experiment [1] and in experiment [2] was “inactive” throughout.
`CCCCCCCCCCCCOS(=O)(=O)O`: the Potency result in experiment [1] and in experiment [2] was “inactive” in each case.
On to `CCC(C)(c1ccc(O)cc1)c1ccc(O)cc1`, for which the Potency entry in experiment [1] and in experiment [2] was “inactive” in each case.
With `Nc1ccc(-c2ccc(N)cc2)cc1`, the Potency entry in experiment [1] and in experiment [2] was “inactive” throughout.
Regarding `CCCCCCCCOC(=O)c1ccccc1C(=O)OCCCCCCCC`, the Potency entry in experiment [1] and in experiment [2] was “inactive” in each case.
Consider `CCCCOC(=O)COC(=O)c1ccccc1C(=O)OCCCC`, for which the Potency result in experiment [1] and in experiment [2] was “inactive” in each case.
`CCCCCCCCCCCCCCCC[n+]1ccccc1`: the Potency is 57 µM (active) and 54.5 µM (active) and 56.2 µM (active) in experiment [1]; 47.9 µM (active) [middle of 4 runs] in experiment [2].
With `N#Cc1c(Cl)c(Cl)c(Cl)c(C#N)c1Cl`, the Potency entry in experiment [1] and in experiment [2] was “inactive” in each case.
With `N#Cc1ccccn1`, the Potency result in experiment [1] and in experiment [2] was “inactive” in each case.
For the compound `COc1ccc2c(c1OC)C(=O)O[C@H]2[C@@H]1c2cc3c(cc2CCN1C)OCO3`, the Potency entry in experiment [1] and in experiment [2] was “inactive” each time.
On to `C[C@@H]1C[C@@H]([C@H](O)CC2CC(=O)NC(=O)C2)C(=O)[C@@H](C)C1`, for which the Potency result in experiment [1] and in experiment [2] was “inactive” throughout.
As for `COC(C)(C)CCC[C@H](C)C/C=C/C(C)=C/C(=O)OC(C)C`, the Potency result in experiment [1] and in experiment [2] was “inactive” in each case.
Turning to `Nc1ccc(N)cc1`, the Potency result in experiment [1] and in experiment [2] was “inactive” each time.
For `COC(N)=O`, the Potency entry in experiment [1] and in experiment [2] was “inactive” throughout.
Consider `C=CCOC(=O)C(C)(C)OC(=O)c1cc(-n2c(=O)cc(C(F)(F)F)n(C)c2=O)ccc1Cl`, for which the Potency result in experiment [1] and in experiment [2] was “inactive” in each case.
`O=Cc1cccc(Oc2ccccc2)c1`: the Potency result in experiment [1] and in experiment [2] was “inactive” throughout.
In the case of `COc1ccc(OC)c(CC(C)N)c1` (stereo not drawn), the Potency result in experiment [1] and in experiment [2] was “inactive” in each case.
With `Nc1ccc([N+](=O)[O-])cc1[N+](=O)[O-]`, the Potency entry in experiment [1] and in experiment [2] was “inactive” throughout.
For `COC12CC[C@@]3(C[C@@H]1C(C)(O)C(C)(C)C)[C@H]1Cc4ccc(O)c5c4[C@@]3(CCN1CC1CC1)[C@H]2O5` (stereo partly drawn), the Potency in experiment [1] was 60.7 µM (active). Moreover, in experiment [2], the Potency result was “inactive”.
For `CC(=O)C=C(C)C`, the Potency result in experiment [1] and in experiment [2] was “inactive” in each case.
Regarding `Oc1ccc(Cl)c(Cl)c1Cl`, the Potency result in experiment [1] and in experiment [2] was “inactive” each time.
Regarding `O=C(CCN1CC1)OCC(CO)(COC(=O)CCN1CC1)COC(=O)CCN1CC1`, the Potency result in experiment [1] and in experiment [2] was “inactive” each time.
As for `CC(C)[C@@H](C(=O)O[C@@H](C#N)c1cccc(Oc2ccccc2)c1)c1ccc(Cl)cc1`, the Potency result in experiment [1] and in experiment [2] was “inactive” each time.
As for `CCOc1cc(OP(=S)(OC)OC)nc(CC)n1`, the Potency result in experiment [1] and in experiment [2] was “inactive” in each case.
Consider `CCOP(=S)(OCC)Oc1ncn(-c2ccccc2)n1`, for which the Potency entry in experiment [1] and in experiment [2] was “inactive” in each case.
